Measured values as given in PubChem BioAssay AID1159580 (chemical genetic matrix, 2015).
Several values for one entry are separate records, joined by “and”; a condition that tells them apart may be missing. Equal values may be shown once. Out of some 5,500 compounds screened, about 2,000 (36%) were called active. Inconclusive results (about 18%) are left out. Cut-off read from the data, not from the text of the source: active = normalized growth mostly below about 0.91 (no sharp cut-off); inconclusive = no clear call, values can overlap the other calls; inactive = mostly above about 0.92. The list shows a part of the results.

Experiment: chemical genetic growth profiling, strain panel (AID 1159580);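 note: tested at 20 µM; growth read once vehicle control cultures reached saturation at 30 °C; 1 = growth at the plate median or of vehicle wells; lower values mean less growth of the strain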
Details: S. cerevisiae deletion strains, growth OD

Measured: normalized growth

COc1cc(OC)c2c(=O)c(OC)c(-c3ccc(OC)c(OC)c3)oc2c1
inactive: locus YAL021C, strain ccr4, hits give low values 1.01 | locus YAL026C, strain drs2, hits give low values 1.02 | locus YAL030W, strain snc1, hits give low values 1.02 | locus YBL061C, strain skt5, hits give low values 1 | locus YBR009C, strain hhf1, hits give low values 1.01 | locus YBR021W, strain FUR4, hits give low values 0.952 | locus YBR023C, strain chs3, hits give low values 1.01 | locus YBR171W, strain sec66, hits give low values 1.04 | locus YBR229C, strain ROT2, hits give low values 1 | locus YBR231C, strain swc5, hits give low values 1 | locus YBR279W, strain paf1, hits give low values 1.02 | locus YCL011C, strain gbp2, hits give low values 1.01 | locus YCL016C, strain dcc1, hits give low values 1.01 | locus YCL029C, strain bik1, hits give low values 1.01 | locus YCL061C, strain MRC1, hits give low values 1.02 | locus YCL069W, strain vba3, hits give low values 1.02 | locus YCR088W, strain abp1, hits give low values 1.03 | locus YDL005C, strain med2, hits give low values 1.02 | locus YDL035C, strain GPR1, hits give low values 0.996 | locus YDL040C, strain nat1, hits give low values 1.01 | locus YDL074C, strain BRE1, hits give low values 0.995 | locus YDL101C, strain DUN1, hits give low values 1 | locus YDL185W, strain tfp1, hits give low values 1.01 | locus YDL192W, strain arf1, hits give low values 0.987 | locus YDR001C, strain nth1, hits give low values 1.02 | locus YDR069C, strain doa4, hits give low values 1.02 | locus YDR101C, strain arx1, hits give low values 1.01 | locus YDR137W, strain rgp1, hits give low values 1.06 | locus YDR150W, strain NUM1, hits give low values 0.998 | locus YDR159W, strain sac3, hits give low values 1.02 | locus YDR162C, strain NBP2, hits give low values 0.98 | locus YDR195W, strain ref2 1.04 | locus YDR297W, strain sur2, hits give low values 1.01 | locus YDR318W, strain mcm21, hits give low values 0.977 | locus YDR334W, strain swr1, hits give low values 1.02 | locus YDR335W, strain msn5, hits give low values 1.03 | locus YDR388W, hits give low values 0.995 | locus YDR392W, strain spt3, hits give low values 0.91 | locus YDR502C, strain sam2, hits give low values 1.01 | locus YEL003W, strain gim4, hits give low values 1.02 | locus YEL037C, strain rad23, hits give low values 1.02 | locus YEL061C, strain CIN8 (second series), hits give low values 1.02 | locus YEL061C, strain CIN8, hits give low values 1 | locus YER015W, strain faa2, hits give low values 1.01 | locus YER016W, strain bim1, hits give low values 1.01 | locus YER110C, hits give low values 1.02 | locus YER111C, strain swi4, hits give low values 1.03 | locus YER155C, strain BEM2 (second series), hits give low values 1.02 | locus YER155C, strain BEM2, hits give low values 1 | locus YER167W, strain BCK2, hits give low values 1 | locus YFR010W, strain ubp6, hits give low values 1.03 | locus YGL078C, strain dbp3, hits give low values 1.02 | locus YGL086W, strain mad1, hits give low values 1.01 | locus YGL167C, strain pmr1, hits give low values 1 | locus YGL173C, strain kem1, hits give low values 1.01 | locus YGL227W, strain vid30, hits give low values 1.02 | locus YGL240W, strain doc1, hits give low values 1.03 | locus YGL248W, strain PDE1, hits give low values 0.97 | locus YGL253W, strain hxk2, hits give low values 1.02 | locus YGR078C, strain PAC10, hits give low values 0.958 | locus YGR135W, strain pre9, hits give low values 0.968 | locus YGR252W, strain gcn5, hits give low values 0.915 | locus YHR013C, strain ard1, hits give low values 1.01 | locus YHR027C, strain rpn1, hits give low values 1.01 | locus YHR030C, strain SLT2, hits give low values 1.01 and 0.976 | locus YHR079C, strain IRE1 (second series), hits give low values 1.02 | locus YHR079C, strain IRE1, hits give low values 0.992 | locus YHR094C, strain hxt1, hits give low values 1.01 | locus YHR129C, strain ARP1, hits give low values 0.992 | locus YHR142W, strain chs7, hits give low values 1.01 | locus YHR200W, strain rpn10, hits give low values 1 | locus YIL066C, strain RNR3, hits give low values 0.982 | locus YIL073C, strain SPO22, hits give low values 1.03 | locus YIL125W, strain kgd1, hits give low values 1.02 | locus YIR030C, strain dcg1, hits give low values 1 | locus YJL092W, strain hpr5, hits give low values 1.02 | locus YJL095W, strain BCK1 (second series), hits give low values 1.01 | locus YJL095W, strain BCK1, hits give low values 0.934 and 1 | locus YJL115W, strain asf1, hits give low values 1.02 | locus YJL129C, strain trk1, hits give low values 1.01 | locus YJL134W, strain LCB3, hits give low values 1.01 | locus YJL154C, strain vps35, hits give low values 1 | locus YJL164C, strain tpk1, hits give low values 1.01 | locus YJL166W, strain qcr8, hits give low values 1 | locus YJL168C, strain set2, hits give low values 1.02 | locus YJL187C, strain SWE1 (second series), hits give low values 0.996 | locus YJL187C, strain SWE1, hits give low values 1.01 | locus YJR043C, strain POL32, hits give low values 1 | locus YJR066W, strain TOR1, hits give low values 0.941 | locus YJR075W, strain HOC1, hits give low values 0.986 | locus YKL009W, strain mrt4, hits give low values 1.02 | locus YKL068W, hits give low values 1 | locus YKL085W, strain MDH1 (second series), hits give low values 0.997 | locus YKL085W, strain MDH1, hits give low values 0.997 | locus YKL160W, strain elf1, hits give low values 0.995 | locus YKR001C, strain vps1, hits give low values 0.994 | locus YKR026C, strain gcn3, hits give low values 0.997 | locus YKR091W, strain srl3, hits give low values 1.02 | locus YLL001W, strain dnm1, hits give low values 1.03 | locus YLL026W, hits give low values 1.01 | locus YLL041C, strain sdh2, hits give low values 1.01 | locus YLR027C, strain aat2, hits give low values 1.01 | locus YLR039C, strain RIC1, hits give low values 0.976 | locus YLR058C, strain SHM2, hits give low values 0.984 | locus YLR102C, strain apc9, hits give low values 1.01 | locus YLR113W, strain HOG1, hits give low values 0.978 | locus YLR221C, strain rsa3, hits give low values 1.01 | locus YLR258W, strain gsy2, hits give low values 1.02 | locus YLR262C, strain YPT6 (second series), hits give low values 1.08 | locus YLR262C, strain YPT6, hits give low values 0.984 | locus YLR268W, strain sec22, hits give low values 1.03 | locus YLR320W, strain mms22, hits give low values 0.985 | locus YLR330W, strain CHS5, hits give low values 1.01 | locus YLR342W, strain FKS1 (second series), hits give low values 0.973 | locus YLR342W, strain FKS1, hits give low values 1.01 | locus YLR357W, strain rsc2, hits give low values 1.02 | locus YLR370C, strain arc18, hits give low values 1.01 | locus YLR371W, strain rom2, hits give low values 1.02 | locus YLR384C, strain iki3, hits give low values 1.01 | locus YLR418C, strain cdc73, hits give low values 0.954 | locus YML016C, strain PPZ1, hits give low values 0.992 | locus YML032C, strain rad52, hits give low values 0.987 | locus YML120C, strain ndi1, hits give low values 1.02 | locus YML124C, strain tub3, hits give low values 1 | locus YMR058W, strain fet3, hits give low values 1.03 | locus YMR078C, strain ctf18, hits give low values 1.01 | locus YMR125W, strain sto1, hits give low values 1.03 | locus YMR129W, hits give low values 1.03 | locus YMR205C, strain PFK2, hits give low values 1.03 | locus YMR223W, strain ubp8, hits give low values 0.972 | locus YMR231W, strain pep5, hits give low values 1.02 | locus YMR263W, strain SAP30, hits give low values 0.996 | locus YMR307W, strain GAS1, hits give low values 0.981 | locus YNL067W, strain RPL9B, hits give low values 1 | locus YNL071W, strain lat1, hits give low values 1.01 | locus YNL153C, strain GIM3, hits give low values 0.972 | locus YNL183C, strain NPR1, hits give low values 0.926 | locus YNL209W, strain ssb2, hits give low values 1.01 | locus YNL233W, strain BNI4, hits give low values 0.955 | locus YNL248C, strain rpa49, hits give low values 1.02 | locus YNL250W, strain rad50, hits give low values 1.03 | locus YNL271C, strain bni1, hits give low values 1.02 | locus YNL298W, strain CLA4, hits give low values 0.998 | locus YNL307C, strain MCK1, hits give low values 1.01 | locus YNL322C, strain KRE1 (second series), hits give low values 1.02 | locus YNR049C, strain mso1, hits give low values 1.02 | locus YNR052C, strain pop2, hits give low values 0.993 | locus YOL006C, strain TOP1, hits give low values 1.03 | locus YOL012C, strain htz1 0.947 | locus YOL147C, strain pex11, hits give low values 1.02 | locus YOR001W, strain rrp6, hits give low values 1.01 | locus YOR061W, strain CKA2, hits give low values 1.01 | locus YOR069W, strain VPS5, hits give low values 1.01 | locus YOR070C, strain gyp1, hits give low values 1.03 | locus YOR080W, strain dia2, hits give low values 1.01 | locus YOR083W, strain WHI5, hits give low values 0.997 | locus YOR106W, strain vam3, hits give low values 0.992 | locus YOR136W, strain idh2, hits give low values 1.02 | locus YOR144C, strain elg1, hits give low values 1.01 | locus YOR184W, strain ser1, hits give low values 0.992 | locus YOR231W, strain MKK1, hits give low values 1.01 | locus YOR265W, strain rbl2, hits give low values 1 | locus YOR270C, strain vph1, hits give low values 1.09 | locus YOR290C, strain snf2, hits give low values 1 | locus YOR316C, strain cot1, hits give low values 1.01 | locus YPL051W, strain arl3, hits give low values 0.993 | locus YPL078C, strain atp4, hits give low values 1.02 | locus YPL106C, strain sse1, hits give low values 0.999 | locus YPL240C, strain hsp82, hits give low values 1 | locus YPL256C, strain CLN2, hits give low values 0.976 | locus YPR119W, strain clb2, hits give low values 1.01 | locus YPR141C, strain kar3, hits give low values 1.02 | locus YPR163C, strain tif3, hits give low values 1 | locus YPR167C, strain met16, hits give low values 1.04 | strain wtn01, hits give low values 1.04
